# NR3A LBD binder: binders of NR3A ligand-binding domain, primary screen, biophysical, differential scanning fluorimetry, uHTS | Glutamate receptor ionotropic, NMDA 3A (GRIN3A) ligand-binding domain | NR3A LBD differential scanning fluorimetry, Tm shift; 0% = protein alone, 100% = glycine-bound protein | Tm shift relative to glycine control, % at 25 µM | 340,000 tested, 2.5% active;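 active = melting temperature shift of at least 10% of the positive control shift, at one fixed dose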
# MPTP block: mitochondrial permeability transition pore inhibitors, primary screen, biochemical, isolated mouse mitochondria, absorbance; 360,000 tested, 1.4% active; AID 602449, 2012; Ca2+ swelling absorbance, 30 min; inhibition, % at 10 µM;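 active = inhibition of 50% or more, scaled per plate between neutral and stimulator controls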;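 also: 0% = DMSO wells given calcium and 100% = 1 mM EGTA wells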
# Gli-Sufu block: Gli-Sufu pathway antagonists, primary screen, luciferase luminescence, Sufu-KO-LIGHT cells, uHTS; Sufu-KO-LIGHT fibroblasts, Gli luciferase reporter luminescence; inhibition, % at 5 µM; 340,000 tested, 0.74% active;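 active = inhibition above about 55%, limit read from the data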;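 also: 0% = DMSO-treated cells and 100% = wells with medium but no cells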
# CSC inhib: cancer stem cell viability inhibitors, primary screen, luminescence; cancer stem cell-like cells viability; inhibition, % at 7.5 µM; 300,000 tested, 1.1% active; AID 2717, 2010; in the data active = inhibition above about 75%; inconclusive = no clear call, values can overlap the other calls; tested in HMLE shEcad cells
# Beta apoptosis: inhibitors of cytokine-induced beta cell apoptosis, primary screen, luminescence | INS-1E cytokine-induced death, ATP luminescence, 48 h; percent of positive-control rescue, neutral wells zero | protection from apoptosis, % (no concentration beside the values) | 300,000 tested, 0.8% active | AID 435005, 2010;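 active = Every replicate reaches about 75%, or at least half do and their mean reaches it too, limit read from the data; inconclusive = At least half of replicates reach the limit but their mean does not; inactive = Under half of replicates reach the limit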;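 also: 0% = cytokine-treated negative control wells and 100% = positive control rescue; higher means more ATP so stronger rescue from cytokine killing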
# Mdm2 MdmX PPI: inhibitors of human Mdm2-MdmX association, primary screen, cell-based, luminescence, split luciferase, SaOS-2, uHTS | Protein Mdm4 (Homo sapiens) + E3 ubiquitin-protein ligase Mdm2 (Homo sapiens), … | SaOS-2 split-luciferase Mdm2/MdmX complementation | inhibition, % at 8 µM | 330,000 tested, 3% active | AID 485346, 2010;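 active = inhibition of at least 50% at 8 µM in the primary screen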
# Target sequence (O15151 whole entry, looked up): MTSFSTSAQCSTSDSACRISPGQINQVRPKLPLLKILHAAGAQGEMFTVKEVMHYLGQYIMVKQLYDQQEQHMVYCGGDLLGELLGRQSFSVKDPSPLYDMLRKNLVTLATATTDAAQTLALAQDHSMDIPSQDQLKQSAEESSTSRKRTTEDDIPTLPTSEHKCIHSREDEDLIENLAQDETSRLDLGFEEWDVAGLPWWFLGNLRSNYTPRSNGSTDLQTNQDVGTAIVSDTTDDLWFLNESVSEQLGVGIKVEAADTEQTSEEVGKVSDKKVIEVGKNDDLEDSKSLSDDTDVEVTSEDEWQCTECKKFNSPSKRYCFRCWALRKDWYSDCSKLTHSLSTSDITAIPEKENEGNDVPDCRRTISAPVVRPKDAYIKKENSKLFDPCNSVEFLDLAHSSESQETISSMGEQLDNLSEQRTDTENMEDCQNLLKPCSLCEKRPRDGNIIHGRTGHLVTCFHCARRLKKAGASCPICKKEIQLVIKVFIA
# Target sequence (Q00987 whole entry, looked up): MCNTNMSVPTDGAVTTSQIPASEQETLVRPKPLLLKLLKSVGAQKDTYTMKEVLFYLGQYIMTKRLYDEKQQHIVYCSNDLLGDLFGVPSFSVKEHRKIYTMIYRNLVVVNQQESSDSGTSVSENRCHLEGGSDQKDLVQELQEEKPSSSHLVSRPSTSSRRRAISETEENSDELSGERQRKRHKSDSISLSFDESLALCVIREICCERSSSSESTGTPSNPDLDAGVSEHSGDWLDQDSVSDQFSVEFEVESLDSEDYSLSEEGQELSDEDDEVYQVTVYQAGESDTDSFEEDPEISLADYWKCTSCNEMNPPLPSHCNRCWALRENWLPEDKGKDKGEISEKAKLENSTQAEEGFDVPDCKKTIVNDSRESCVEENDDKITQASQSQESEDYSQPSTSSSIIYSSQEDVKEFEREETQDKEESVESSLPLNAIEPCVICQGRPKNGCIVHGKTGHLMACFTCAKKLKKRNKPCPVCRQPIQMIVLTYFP
# Mdm2-MdmX conf: Mdm2-MdmX complex disruptors, retested hits, confirmation, luminescence, single concentration. shares compounds with Mdm2 MdmX PPI. Mdm2-MdmX binding, luminescent assay. inhibition, % at 8 µM. 10,000 tested, 55% active; in the data active = inhibition above about 40%
# Full FLuc ctr: full-length luciferase signal inhibition, confirmation, counter-screen for Mdm2/MdmX interaction inhibitor project, cell-based, single concentration, SaOS-2; shares compounds with Mdm2 MdmX PPI; SaOS-2 full-length luciferase counterscreen, luminescence; inhibition, % at 8 µM; 6,200 tested, 77% active; AID 504607, 2011;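 active = mean inhibition at 8 µM reaching about 37%, which flags the compound as non-specific, limit read from the data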;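 also: p53-null SaOS-2 cells with luciferase driven by a doxycycline-inducible promoter; compound on cells about two nights before reading with doxycycline added after day one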
# * = called active by the depositor; ? = inconclusive; · = no result given. This is a sample that favours compounds with a hit; in the whole collection about 6.6% have one here.
SMILES,NR3A LBD binder,MPTP block,Gli-Sufu block,CSC inhib,Beta apoptosis,Mdm2 MdmX PPI,Mdm2-MdmX conf,others
Nc1ccc(CNC(=O)c2cc3cc(Cl)ccc3nc2N)cc1,·,17,·,·,·,·,·,
CC1=CC(=Nc2c(C)n(C)n(-c3ccccc3)c2=O)C=C(C)C1=O,-1,8,32,12,·,77*,26,
COc1ccc(-c2oc(=O)c3cc(OC)c(OC)cc3c2/C=C/c2ccc(OC(C)=O)cc2)cc1,-3,1,15,·,3,60*,38,Full FLuc ctr=63*
COc1ccc(CNC(=O)COC(=O)c2ccc(S(=O)(=O)N3CCOCC3)cc2)cc1,0,-2,4,-17,-5,8,·,
Cc1onc(-c2ccccc2Cl)c1C(=O)O/N=C(\N)c1ccccc1,1,2,-6,41,5,100*,92*,Full FLuc ctr=112*
CCN1CCc2c(sc(NC(=O)c3ccc(S(=O)(=O)N4CCOCC4)cc3)c2C(=O)OC)C1,0,-2,45,-8,-17,64*,30,
COc1ccc(C(C)=O)cc1COC(=O)c1ccc(C)c(S(=O)(=O)N2CCOCC2)c1,1,0,14,-6,-7,13,·,
O=C(CCS(=O)(=O)c1ccccc1)N(CCCN1CCOCC1)c1nc2c(F)cccc2s1,2,-1,-8,·,-20,79*,58*,Full FLuc ctr=38*
Cc1ccc(CCNC(=O)CCS(=O)(=O)c2ccc(Br)cc2)cc1,1,3,-14,-9,2,-5,·,
CCCCn1c(N)c(N(CC)C(=O)C2=COCCO2)c(=O)[nH]c1=O,1,0,-6,·,-3,28,·,
CCc1nnc(NC(=O)Nc2ccc(OC)cc2)s1,-3,-2,-29,2,-5,16,·,
O=S(=O)(Nc1ccccn1)c1cccs1,3,1,-4,·,-3,-1,·,
CN(NC(=O)c1cccc(Cl)c1)c1nc(-c2ccccc2)nnc1C(F)(F)F,-4,7,8,15,8,59*,57*,Full FLuc ctr=53*
Oc1ccccc1N1CCN(c2ncnc3scc(-c4ccc(F)cc4)c23)CC1,-7,1,2,16,15,39,·,
COc1cc(-c2ccc3oc(-c4ccsc4)c(C#CC4(O)CCCCC4)c3c2)cc(OC)c1OC,-1,1,3,73,15,52*,9,
COc1ccc2c(c1)C(=O)N1[C@H]3c4cc(Br)ccc4OC[C@@H]3[C@H](c3ccccc3)[C@]1(C)C(=O)N2,2,0,-3,-13,9,64*,63*,Full FLuc ctr=37*
COCC(=O)N1CCN(c2nc3ccccc3o2)CC1,0,3,12,-2,-7,22,·,
COCCn1c(SCC(=O)NCc2ccccc2)nc2ccccc21,1,1,-7,0,-5,18,·,
Cc1ccc(S(=O)(=O)Nc2cccc(-c3ccc4nncn4n3)c2)cc1,-4,-2,8,3,12,63*,78*,Full FLuc ctr=66*
COC(=O)CCS(=O)(=O)c1nc(-c2ccccc2)cc(C(F)(F)F)n1,-12,-1,-4,·,28,84*,100*,Full FLuc ctr=51*
O=C(Nc1cccc(C(=O)O)c1)/C(=C\c1ccc2c(c1)OCO2)NC(=O)c1ccccc1Cl,-1,-2,-12,6,2,31,·,
CCOC(=O)C(C)Oc1cccc2c(=O)n(CC(=O)NCc3ccc4c(c3)OCO4)ccc12 (centres undefined),-11,-1,15,55,17,54*,59*,Full FLuc ctr=57*
Cc1ccc(C)c(C(=O)COC(=O)C(C)N2C(=O)C3C4CCC(C4)C3C2=O)c1 (centres undefined),1,1,0,19,-1,8,·,
O=C(C[C@@H]1C/C=C/CC[C@H](Cc2ccc(F)cc2)C(=O)OCCNC1=O)N[C@H](CO)Cc1ccccc1,0,-1,-2,-3,-2,-8,·,
Cc1ccc(NC(=O)COc2ccc(Br)cn2)cc1,-3,1,-2,-3,0,-8,·,
SMILES,NR3A LBD binder,MPTP block,Gli-Sufu block,CSC inhib,Beta apoptosis,Mdm2 MdmX PPI,Mdm2-MdmX conf,others
COCC(C)NC(=O)C1CC(=O)N(CCc2ccc(F)cc2)C1 (centres undefined),·,-1,·,·,·,·,·,
Cc1cc(NC(=O)c2ccc(Cl)cc2)c(C)cc1O,-1,0,14,-5,·,-23,·,
CCC1CN(C)C2Cc3c([nH]c4ccccc34)C(=O)CC1C2C(=O)OC (centres undefined),-2,0,4,-4,·,-20,·,
O=c1cc(N2CCN(c3cccc(Cl)c3)CC2)[nH]c(=O)n1C1CCCCC1,-1,-6,20,66,89*,84*,72*,Full FLuc ctr=40*
CCc1ccc(N2CC(C(=O)OCC(=O)NC3CC3)CC2=O)cc1 (centres undefined),2,-1,8,-18,-1,-8,·,
COc1cccc(N(C(=O)c2ccco2)c2nc(-c3sc(NC(=O)c4ccco4)nc3C)cs2)c1,0,-1,26,12,0,74*,49*,Full FLuc ctr=62*
COc1ccccc1-c1cc(-c2ccccc2)nc(SC(C(N)=O)c2ccccc2)c1C#N (centres undefined),1,1,-12,12,41,93*,58*,Full FLuc ctr=19
COC(=O)C1=C(C)N(CCCC(=O)O)C(=O)NC1c1cccc(Cl)c1Cl (centres undefined),1,-2,0,-3,-1,6,·,
CC(=O)c1ccc(OC(=O)COc2ccccc2Cl)cc1,1,1,2,14,-5,22,·,
Cc1c(C(=O)Nc2ccc(S(=O)(=O)N(C)C3CCN(C)CC3)cc2)oc2ccccc12,-1,0,3,1,-2,92*,35,
O=C(CCN1C(=O)/C(=C/c2ccccc2F)SC1=S)N[C@@H](CO)Cc1ccccc1,-2,-1,-23,21,·,80*,36,Full FLuc ctr=54*
C/C(=N\NC1=NCCN1)c1ccccc1,-1,2,0,-17,8,21,·,
COc1ccccc1CN(C(=O)c1cnccn1)C(C(=O)NC1CCCCC1)c1cc(OC)c(OC)c(OC)c1 (centres undefined),-2,0,-13,-7,-1,-2,·,
COC(=O)[C@]1(Sc2ccc(C)cc2)CC(=O)N[C@@H]1c1ccccc1,·,1,·,·,·,·,·,
Cc1nn(-c2ccc([N+](=O)[O-])cc2)c2c1C(c1cccc(Br)c1)N1C(=N2)C(=O)Nc2ccccc21 (centres undefined),6,1,18,9,·,60*,26,

# High-throughput results from PubChem BioAssay.
